# Assay results: PubChem BioAssay (Tox21)
# Records with an inconclusive call do not appear. Entries that show only a call come without a potency. The source made the active and inactive calls. The call rests on the fitted dose curve; in most records, active means well fitted cell-killing curve with a large enough effect in the repeat runs; inconclusive means weak or mixed curves, or effect the other way; inactive means flat fitted curve, though single readings scatter.
# Assay: qHTS assay to identify small molecule antagonists of the estrogen related receptor signaling pathway with the pleiotropic PPARgamma coactivator (PGC) cell viability counter screen (AID 1224822;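 further: viability read after 17.5 h compound exposure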)
# Conditions: ERR/PGC reporter cell line viability counter screen; series mostly up to 46.1 µM
# Description: National Center for Advancing Translational Sciences [NCATS]
# NIH Chemical Genomics Center [NCGC]
# U.S. Environmental Protection Agency [EPA]
# National Institutes of Environmental Health Sciences [NIEHS]
# National Toxicology Program [NTP]
# U.S. Food and Drug Administration [FDA]
# Estrogen related receptors (ERRs), the first orphan nuclear receptors discovered, play an important role in the control of cellular energy metabolism. ERRs are required for high-energy production in response to the environmental challenges. The pleiotropic PPARgamma coactivator (PGC) is a major partner of ERR and a key regulator in energy homeostasis. Together they have been implicated in the etiology of metabolic disorders such as Type 2 diabetes and metabolic syndrome. ERR-alpha was also identified as an adverse marker for breast cancer progression; ERR-alpha-positive tumors have a poor prognosis. To screen and to identify environmental compounds that perturb the ERR and PGC/ERR signaling pathways could provide valuable information for potential therapeutic or preventive measures in the treatment of metabolic disease. To differentiate true PGC/ERR antagonists or agonist from cytotoxic substances, the assay is multiplexed with cell viability assay.
# Tox21 Assay Protocol Summary:
# The PGC/ERR cells were dispensed at 2,000 cells/5 ul/well in 1536-well white plates using a Multidrop dispenser. After the assay plates were incubated at a 37 C/5% CO2 incubator for 6 hours, 23 nL of compounds dissolved in DMSO, positive and negative controls or DMSO only was transferred to the assay plate by a pin tool. The plates were incubated at 37 C for 17.5 hours. 1 ul/well of CellTiter-Fluor reagent was added into the assay plates using a Flying Reagent Dispenser. After 30 min incubation at 37 C/5% CO2, the fluorescence intensity in the plates was measured using a ViewLux plate reader.
# Potency means the concentration at half of the fitted maximal effect.
row,Compound,Potency
1,C=CCN1CCc2c(cc(O)c(O)c2Cl)C(c2ccccc2)C1 (stereo not given),inactive
2,O=C1NC(=O)/C(=C/c2ccc3c(c2)OC(F)(F)O3)S1,inactive
3,NCCCC(=O)O,inactive
4,Nc1nc2ccc(Cl)cc2c2nc(-c3ccco3)nn12,inactive
5,NCC(O)(CS(=O)(=O)O)c1ccc(Cl)cc1 (stereo not given),inactive
6,COc1ccc(/C=C/C(=O)Nc2ccccc2C(=O)O)cc1OC,inactive
7,CC(C)NC[C@@H](O)c1ccc(O)c(O)c1,inactive
8,COc1cc(C(O)C(=O)O)ccc1O (stereo not given),inactive
9,Clc1ccc2c(N3CCN(CCCN4CCN(c5ccnc6cc(Cl)ccc56)CC4)CC3)ccnc2c1,inactive
10,CN(C)CCCC1(c2ccc(F)cc2)OCc2cc(C#N)ccc21 (stereo not given),inactive
11,N[C@@H](CCCC(=O)O)C(=O)O,inactive
12,CC(=O)O[C@H]1Cc2ccccc2N(C(N)=O)c2ccccc21,inactive
13,C1CCc2nnnn2CC1,inactive
14,CS(=O)(=O)c1ccc(-n2nc(C(F)(F)F)cc2-c2ccc(F)cc2)cc1,inactive
15,COc1cc(CC(=O)O)ccc1O,inactive
16,CCN(CC)CCOc1ccc(Nc2ncc3cc(-c4c(Cl)cccc4Cl)c(=O)n(C)c3n2)cc1,1.74 µM (active)
17,Nc1ccc(-c2ccc3ccccc3n2)cc1,inactive
18,OC[C@H]1NC[C@@H](O)[C@@H]1O,inactive
19,O=Nc1c(-c2c(O)[nH]c3ccccc23)[nH]c2ccccc12,13.9 µM (active)
20,COc1cc(C(O)CO)ccc1O (stereo not given),inactive

row,Compound,Potency
1,CC(N)(Cc1ccc(O)cc1)C(=O)O (stereo not given),inactive
2,COc1cc2c(CCNC(C)=O)c[nH]c2cc1O,inactive
3,CO/N=C(\C(=O)N[C@@H]1C(=O)N2C(C(=O)O)=C(COC(C)=O)CS[C@H]12)c1csc(N)n1 (stereo in doubt),inactive
4,N=c1c[n+](N2CCOCC2)[n-]o1,inactive
5,NCCCCC(=O)O,inactive
6,Cn1c(=O)[nH]c2ncn(C)c2c1=O,inactive
7,COC1(C2=NCCN2)COc2ccccc2O1 (stereo not given),inactive
8,NC(=O)C1=CN(C2OC(COP(=O)(O)OP(=O)(O)OC[C@H]3O[C@@H](n4cnc5c(N)ncnc54)[C@H](OP(=O)(O)O)C3O)C(O)C2O)C=CC1 (stereo not given in full),inactive
9,N=S(=O)(O)Cc1noc2ccccc12,inactive
10,NCCCCCCCCCCN,inactive
11,CCCOC(=O)c1ccc(O)cc1,inactive
12,O=c1c2ccccc2nc2n1CCc1c-2[nH]c2ccccc12,inactive
13,c1ccc(CN2CCC3(CCCc4ccccc43)CC2)cc1,inactive
14,NOCC(=O)O,inactive
15,CCCCC#Cc1nc(NC)c2ncn([C@@H]3O[C@H](CO)[C@@H](O)C3O)c2n1 (stereo not given in full),inactive
16,Cn1ccnc1,inactive
17,O=[N+]([O-])c1ccc2c(c1)S(=O)(=O)C=C2,11.4 µM (active)
18,O=C1NC(c2cccc([N+](=O)[O-])c2)=CCN1c1ccccc1O,inactive
19,CCSC(=N)N,inactive
20,CN(C)C(=O)/N=N/C(=O)N(C)C,inactive
